About 410 targets per protein were measured; listed, in parts, are those with the strongest signals and a random draw of the rest.
Tests used:
Assay in all cases: glycan array binding signal (z-score within array); higher = stronger binding
Details in all cases: glycan notation: IUPAC condensed, linker removed
[1] = molecular target: Fuc(a1-2)Gal(b1-3)GalNAc(b1-3)Gal
Procedure, shortened: (§1)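 Columns mapping to the same glycan were averaged after glycan names were converted to IUPAC-condensed notation. The data come from 3228 arrays in the Consortium for Functional Glycomics database, limited to those with an available protein sequence. Binding is reported as a within-array Z-score averaged across arrays of one protein sequence and across linkers.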

[2] = molecular target: Fuc(a1-2)Gal(b1-3)GlcNAc(b1-2)Man(a1-3)[Fuc(a1-2)Gal(b1-3)GlcNAc(b1-2)Man(a1-6)]Man(b1-4)GlcNAc(b1-4)GlcNAc
Procedure, shortened: as §1

[3] = molecular target: Fuc(a1-2)Gal(b1-4)[Fuc(a1-3)]GlcNAc(b1-3)GalNAc
Procedure, shortened: as §1

[4] = molecular target: Fuc(a1-2)Gal6S(b1-3)GlcNAc
Procedure, shortened: as §1

[5] = molecular target: Fuc(a1-2)[Gal(a1-3)]Gal(b1-4)GlcNAc(b1-6)GalNAc
Procedure, shortened: as §1

[6] = molecular target: Fuc(a1-2)[GalNAc(a1-3)]Gal(b1-3)GlcNAc(b1-2)Man(a1-3)[Fuc(a1-2)[GalNAc(a1-3)]Gal(b1-3)GlcNAc(b1-2)Man(a1-6)]Man(b1-4)GlcNAc(b1-4)GlcNAc
Procedure, shortened: as §1

[7] = molecular target: Fuc(a1-2)[GalNAc(a1-3)]Gal(b1-3)GlcNAc(b1-3)GalNAc
Procedure, shortened: as §1

[8] = molecular target: Fuc(a1-2)[GalNAc(a1-3)]Gal(b1-4)Glc
Procedure, shortened: as §1

[9] = molecular target: Fuc(a1-2)[GalNAc(a1-3)]Gal(b1-4)GlcNAc(b1-3)Gal(b1-4)GlcNAc
Procedure, shortened: as §1

[10] = molecular target: Fuc(a1-2)[GalNAc(a1-3)]Gal(b1-4)[Fuc(a1-3)]GlcNAc(b1-3)GalNAc
Procedure, shortened: as §1

[11] = molecular target: Fuc(a1-3)[Gal(b1-4)]GlcNAc(b1-4)Gal(b1-4)[Fuc(a1-3)]GlcNAc
Procedure, shortened: as §1

[12] = molecular target: Fuc(a1-3)[Gal(b1-4)]GlcNAc(b1-6)GalNAc
Procedure, shortened: as §1

[13] = molecular target: Fuc(a1-3)[Gal(b1-4)]GlcNAc6S
Procedure, shortened: as §1

Gal(a1-2)Gal = molecular target: Gal(a1-2)Gal
Procedure, shortened: as §1

[14] = molecular target: Gal(a1-3)Gal(b1-3)GlcNAc(b1-2)Man(a1-3)[Gal(a1-3)Gal(b1-3)GlcNAc(b1-2)Man(a1-6)]Man(b1-4)GlcNAc(b1-4)GlcNAc
Procedure, shortened: as §1

Gal(a1-3)Gal(b1-4)GlcNAc = molecular target: Gal(a1-3)Gal(b1-4)GlcNAc
Procedure, shortened: as §1

Gal(b1-3)Gal = molecular target: Gal(b1-3)Gal
Procedure, shortened: as §1

[15] = molecular target: Gal(b1-3)GlcNAc(b1-2)Man(a1-3)[GlcNAc(b1-4)][Gal(b1-3)GlcNAc(b1-2)Man(a1-6)]Man(b1-4)GlcNAc(b1-4)GlcNAc
Procedure, shortened: as §1

[16] = molecular target: Gal(b1-3)[GlcNAc(b1-6)]GalNAc
Procedure, shortened: as §1

[17] = molecular target: Gal(b1-4)GlcNAc(b1-3)Gal(b1-4)GlcNAc
Procedure, shortened: as §1

[18] = molecular target: Gal(b1-4)GlcNAc(b1-3)GalNAc
Procedure, shortened: as §1

Gal6S(b1-4)Glc = molecular target: Gal6S(b1-4)Glc
Procedure, shortened: as §1

[19] = molecular target: GalNAc(a1-3)GalNAc(b1-3)Gal(a1-4)Gal(b1-4)Glc
Procedure, shortened: as §1

[20] = molecular target: GalNAc(b1-3)Gal(a1-4)Gal(b1-4)GlcNAc(b1-3)Gal(b1-4)Glc
Procedure, shortened: as §1

GalNAc6S(b1-4)GlcNAc = molecular target: GalNAc6S(b1-4)GlcNAc
Procedure, shortened: as §1

[21] = molecular target: GlcNAc(a1-4)Gal(b1-4)GalNAc
Procedure, shortened: as §1

[22] = molecular target: GlcNAc(a1-4)Gal(b1-4)GlcNAc(b1-3)Gal(b1-4)[Fuc(a1-3)]GlcNAc(b1-3)Gal(b1-4)[Fuc(a1-3)]GlcNAc
Procedure, shortened: as §1

[23] = molecular target: GlcNAc(b1-3)Gal(b1-4)GlcNAc
Procedure, shortened: as §1

[24] = molecular target: GlcNAc(b1-3)Gal(b1-4)GlcNAc(b1-3)Gal(b1-4)GlcNAc
Procedure, shortened: as §1

GlcNAc(b1-6)GalNAc = molecular target: GlcNAc(b1-6)GalNAc
Procedure, shortened: as §1

B1: PitA (Streptococcus oralis), G3F8D8 (protein)
chain: MNIRFDFKKVQIIARRLVTLLAILFLCAPISLLNADSTTEPQTTLHKTITPISGQDDKYELSLDITSKLGTETQTDPLDVVLVADLSGSMQNQDVQSFDGRTISRIDALKNTLRGTNGRKGLIDTILSNSNNRLSMVGFGGKIDNKKVDQYWDGNKWRLFRPYWPYERMTKYYDGVSPWDDANTILGWSNNARAAKTAVYNMSIAGGNSIGTESGIGTGTNIGAGLTLANQLMGSARSNAKKVVILLSDGFANMVYDANGYTIYNYNNEDPNIETAPQWFWDRLNNNLNSLSYSLAPTLDGFYSIKFRYSNNVDSITSLQYYMRQHNASIPNEIFSANDEDQLRDSFKDITDKILPLGIHHVSIKDVLSKYVQLLPNGSSEFRVVKEKDGSSEILIENQVTFDTKTTSEGLVEVTAKFSPNYSLEDGARYVLKFTVTSSQEALDAIAGDKKLEAGDAEGSDVNKLYSNKGASVTYSYGIGNSQTKTKEYSDNPTFKPSDPLTVPVEVEWQGVTGARTVITADQPSNVELKLVQKNKNGGSDNQDYRKTNVNVSKNVSNETRNFEKVAKGYQYDLIAPDVPAFTKEIKNVGTESKPSFKVIYKQLPSLTIKKVLEAENNLNKEFRIKVKLTSPDSKPLNGTFGEITVVNGEAEIRVEKRKRWEGILSYLPRGTHYKVEEEAASTNGYHVTYENQEGDLNKDETSIVTNHKLPSLSVTKKVTGVFANLLKSFKITINIRDAQNSPLNGTYTATVNNKRTPLQFTNGRASIDLNKDQTIKIYGLPLDSHYTVEEESNSSRGYQVSYENQEGKLDGDKSATVTNNKNSVPETGVDFLSSTLMLGIILPLGGIFFTILLGYLVVHRRK
glycan array binding signal (z-score) [1]: 10.3 | glycan array binding signal (z-score) [2]: 0.06 | glycan array binding signal (z-score) [3]: 7.27 | glycan array binding signal (z-score) [4]: -0.656 | glycan array binding signal (z-score) [5]: 0.131 | glycan array binding signal (z-score) [6]: -0.473 | glycan array binding signal (z-score) [7]: 4.75 | glycan array binding signal (z-score) [8]: -0.125 | glycan array binding signal (z-score) [9]: -0.715 | glycan array binding signal (z-score) [10]: 5.3 | glycan array binding signal (z-score) [11]: 0.05 | glycan array binding signal (z-score) [12]: 4.67 | glycan array binding signal (z-score) [13]: 0.782 | glycan array binding signal (z-score) (Gal(a1-2)Gal): -0.212 | glycan array binding signal (z-score) [14]: 3.83 | glycan array binding signal (z-score) (Gal(a1-3)Gal(b1-4)GlcNAc): -0.128 | glycan array binding signal (z-score) (Gal(b1-3)Gal): -0.7 | glycan array binding signal (z-score) [15]: 1.74 | glycan array binding signal (z-score) [16]: -0.437 | glycan array binding signal (z-score) [17]: -0.586 | glycan array binding signal (z-score) [18]: -0.575 | glycan array binding signal (z-score) (Gal6S(b1-4)Glc): -0.151 | glycan array binding signal (z-score) [19]: -0.395 | glycan array binding signal (z-score) [20]: 0.654 | glycan array binding signal (z-score) (GalNAc6S(b1-4)GlcNAc): 0.019 | glycan array binding signal (z-score) [21]: 5.14 | glycan array binding signal (z-score) [22]: 3.75 | glycan array binding signal (z-score) [23]: -0.199 | glycan array binding signal (z-score) [24]: -0.259 | glycan array binding signal (z-score) (GlcNAc(b1-6)GalNAc): 0.138

Reference: the supplement of paper PMC8728848
